HT1080 IDH1KD tx = qHTS for induction of synthetic lethality in tumor cells producing 2HG: qHTS for the HT-1080-IDH1KD cell line. Potency, µM (series often up to 46.1 µM), without a hit: at the top dose activity, negative = toxicity, usual class: cytotoxic. HT-1080 IDH1 knockdown viability, ATP luminescence, 48 h. actives 2% (n = 360,000). AID 686971, 2013;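 note: 0% = DMSO wells and -100% = cell-free medium wells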
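Assay cells: HT-1080 with IDH1 knockdown, 750 per well, RPMI/5% FBS. Exposure: 48 h at 37 °C following 2 h pre-incubation. Read: CellTiter-Glo luminescence; fitted concentration-response, curve class assigned.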
KB-3-1 cytotox = qHTS assay for MDR1-selective chemotherapeutics: Primary screen using the parental adenocarcinoma cell KB-3-1 | Potency, µM (top dose mostly 46.1 µM), usual class: cytotoxic | KB-3-1 viability, CellTiter-Glo ATP luminescence, 72 h | actives 1.4% (n = 400,000) | AID 1347075, 2019; note: % is set by controls: 0 for no effect and ±100 for the full control effect; nearly all actives have a fitted effect of over 60% in size
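Cytotoxicity in the drug-sensitive parental line KB-3-1 was scored as loss of CellTiter-Glo luminescence following 72 h incubation with compound. Values come from curve fitting of normalized concentration-response data.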
MCF10A rerep = A quantitative high throughput screen for small molecules that induce DNA re-replication in MCF 10a normal breast cells. MCF 10A DNA re-replication, Hoechst nuclear intensity, 48 h. Potency, µM (series often up to 46.1 µM), for the others: at the highest dose activity, positive = re-replication, hits mostly activators. actives 2.9% (n = 350,000); note: % of control where 0% means no effect; nearly all actives have a fitted effect of over 50% in size
KB-V1 cytotox = qHTS assay for MDR1-selective chemotherapeutics: Primary screen using the drug-selected MDR subline cells KB-V1 | KB-V1 MDR cells viability, CellTiter-Glo, 72 h | Potency, µM (highest dose often 46.1 µM), hits mostly cytotoxic | actives 3.4% (n = 400,000) | AID 1347076, 2019; note: % is set by controls: 0 for no effect and ±100 for the full control effect; nearly all actives have a fitted effect of over 60% in size
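qHTS viability screen in drug-selected KB-V1 MDR cells: 72 h compound treatment at 37 degrees C, ATP luminescence end point.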
HT1080-NT tox = qHTS for induction of synthetic lethality in tumor cells producing 2HG: qHTS for the HT-1080-NT fibrosarcoma cell line | HT-1080-NT fibrosarcoma viability, CellTiter-Glo ATP luminescence, 48 h | Potency, µM (titrated, usually from 46.1 µM), without a hit: at the highest dose activity, negative = less viability, most hits filed as cytotoxic | actives 1.6% (n = 360,000);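 note: NT is the 2HG producing partner of a matched IDH1 knockdown line; 0% = DMSO-treated cells and -100% = media-only wells without cells; nearly all actives have a fitted effect of over 55% in size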
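A 48-hour cytotoxicity screen used HT-1080-NT cells plated 2 hours before compound delivery. ATP-based CellTiter-Glo luminescence measured viability, normalized to DMSO and no-cell controls.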
SW480 rerep = A quantitative high throughput screen for small molecules that induce DNA re-replication in SW480 colon adenocarcinoma cells; actives 1.8% (n = 340,000); SW480 DNA re-replication, Hoechst DNA content imaging, 48 h; Potency, µM (highest dose often 46.1 µM), for the others: top-dose re-replication activation, actives largely listed as activators; note: % of control where 0% means no effect; nearly all actives have a fitted effect of over 55% in size
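SW480 cells exposed to compounds for 48 hr at 37 C, 5% CO2, then Hoechst-stained 40 min. Nuclear DNA content imaged by fluorescence scanning (405 nm excitation, 500-530 nm emission); re-replication scored as increased high-intensity nuclei.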
Starred values were filed as active, the others as inactive; i = inactive; ? = inconclusive; nt = not tested or not shown; ! = not active in a repeat; [ ] = dose if it differs, or a comment. This is a sample that favours compounds with a hit; in the whole collection about 7.9% have one here. Calls come from the whole dose curve; as a rule, active = well fitted curve in the direction sought with a large enough effect; inconclusive = small, poorly fitted or top-dose-only effect, or another doubt; inactive = no such curve, though single readings can be large; an effect the other way counts as inactive or inconclusive. Potency is the fitted concentration of half-maximal effect.

SMILES | HT1080 IDH1KD tx | KB-3-1 cytotox | MCF10A rerep | KB-V1 cytotox | HT1080-NT tox | SW480 rerep
CSc1nc2cc(Oc3cccc(Cl)c3Cl)c(Cl)cc2[nH]1 | ? | i | 9.2µM* | i | 9.2µM* | 10%
Cn1cccc1C(=O)OCC(=O)Nc1ccc2c(c1)OCCO2 | 13% | i | -1% | i | 13% | -4%
COc1ccc(CN(Cc2ccccc2)C(=O)CN2CCN(C)CC2)cc1COc1ccc(NC(C)=O)cc1 | -14% | nt | nt | nt | -16% | nt
O=C(Nc1ccc(Cl)c(Cl)c1)Nc1ccon1 | -9% | 12µM* | 12µM* | 7.3µM* | -24% | 10µM*
COC(=O)c1ccc(C(NC(=O)OCc2ccccc2)/C(F)=C/[C@@H](C)C(=O)NCc2ccc(OC)c(OC)c2)cc1 (some centres undefined) | ? | ? | ? | i | ? | 16µM*
CCC(c1nnnn1-c1ccc2c(c1)OCCO2)N1CCc2ccccc2C1 (centres undefined) | -9% | i | nt | i | -2% | nt
CCCCNC(=O)C1=CC(c2ccc3c(c2)OCO3)=NS(=O)(=O)N1C | nt | i | nt | i | nt | nt
COc1ccccc1C(=O)N/C(=C/c1ccc(Br)cc1)C(=O)N1CCOCC1 | -2% | i | nt | ? | -3% | nt
C=CCSc1nccc(-c2nn(-c3ccc(C)cc3)ccc2=O)n1 | ? | 6.5µM* | 8.2µM* | 3.7µM* | ? | ?
COc1ccccc1Nc1nc(-c2c(C)nc3ncccn23)cs1 | 21µM* | ? | 9% | 7.3µM* | 23µM* | ?
CN(C)c1ccc(Sc2ccc3nc(N)nc(N)c3c2)cc1 | 1.6µM* | 8.2µM* | nt | 8.2µM* | 2.3µM* | nt
CCCCn1c(NC(=O)CC)c(C#N)c2nc3ccccc3nc21 | 15% | i | 8% | i | 8% | -5%
C[n+]1ccccc1/C=C1\Sc2ccccc2N1CCO | ? | 21µM* | 16% | i | -26% | -1%
CS(=O)(=O)N(CC(=O)NCCSC1CCCCC1)c1cccc(F)c1 | 4% | i | ? | 15µM* | 10% | -6%
O=C(NC(c1ccccc1)c1c(O)ccc2ccccc12)c1ccccc1Cl (centres undefined) | 11µM* | ? | 23µM* | 21µM* | 18µM* | ?
Cc1nn(-c2ccccc2)c2c1C(O)n1c(nc3ccccc31)S2 (centres undefined) | 0% | i | 16µM* | 18µM* | 5% | -3%
CCn1c(=O)cc(OCC(=O)NCc2ccc(C)o2)c2ccccc21 | -12% | i | ? | 18µM* | -1% | 1%
Cc1ccc(CSCC(=O)Nc2cc(S(=O)(=O)N3CCOCC3)ccc2OCC(F)(F)F)cc1 | -6% | ? | 2% | 15µM* | -6% | 6%
CCc1cc2cc(C(=O)N3CCN(c4ccccc4)CC3)sc2s1 | 10% | i | 15% | i | 10% | 16%
COc1ccc(-c2cn3cc(Cl)ccc3n2)cc1OC | -5% | i | 18% | 16µM* | -5% | 4%
CN(C)C(=O)c1ccc(NC(=O)c2ccc(-c3ccc(Cl)cc3)o2)cc1 | 5% | i | 28% | 21µM* | 7% | 24%
COc1ccccc1C(=O)N1CCN(c2cccc(Cl)c2)CC1 | 2.6µM* | ? | ? | ? | 2.6µM* | ?
CCCCc1ccc(-c2csc(/C(C#N)=C\c3ccco3)n2)cc1 | -1% | i | 18µM* | i | 2% | ?
CCC[C@H]1NC(=O)[C@H](C)N(C)C(=O)C(C)(C)C(=O)C(C)NC(=O)[C@H](Cc2ccc(OC)cc2)N(C)C(=O)[C@H](C(C)C)N(C)C(=O)CNC(=O)[C@H](CC(C)C)N(C)C(=O)CNC(=O)[C@H]([C@@H](C)CC)OC(=O)[C@H]1C (some centres undefined) | 1µM* | i | 1.5µM* | i | 0.82µM* | ?
O=c1c(-c2nc3ccccc3s2)cccn1Cc1ccc(Cl)c(Cl)c1 | -13% | i | ? | i | -2% | 1.2µM*
SMILES | HT1080 IDH1KD tx | KB-3-1 cytotox | MCF10A rerep | KB-V1 cytotox | HT1080-NT tox | SW480 rerep
Cc1ccccc1NCc1ccccc1O | 1%[9.24 µM] | i | 0% | i | 2% | -6%
CC(C)(C)c1ccc(NC(=O)c2cc(C3CCCN(S(=O)(=O)c4cccc5cccnc45)C3)on2)cc1 (centres undefined) | ? | ? | nt | 23µM* | -21% | nt
O=C(CN1C(=O)CCC1=O)Nc1nc(-c2ccc(Cl)s2)cs1 | -3% | i | 21µM*! | i | -1% | 6%
O=C(NC12CC3CC(CC(C3)C1)C2)c1ccc(Br)o1 | -24% | i | ? | i | -11% | 3%
CCOC(=O)[C@]12CCCC=C1N(Cc1ccc(Cl)cc1Cl)C(=O)[C@H](CC(=O)NCc1ccc(OC)c(OC)c1)C2 | ? | ? | nt | 18µM* | ? | nt
Cc1ccc(C(=O)CSc2nnc(COc3cccc4cccnc34)o2)cc1 | ? | i | -1% | i | ? | -7%
COc1cccc(NS(=O)(=O)c2ccc(-c3cc(C)no3)s2)c1 | nt | i | nt | i | nt | nt
N#Cc1c(-c2ccccc2F)cc(C2CC2)nc1SCC(=O)c1cccs1 | 1% | i | ? | ? | 20% | 10µM*
COc1cc2[nH]c(=O)n(CCCCCC(=O)NC3CCCC3)c(=O)c2cc1OC | -13% | i | -3% | i | -8% | -5%
N#Cc1cc(Oc2cccc3cccnc23)c(-n2nnc3ccccc32)cc1C#N | 6.3µM* | ? | 14µM* | ? | 5.6µM* | ?
CNS(=O)(=O)c1cccc(C(=O)OCC(=O)N(Cc2ccccc2)C(C)(C)C)c1 | 1% | i | 7% | i | 18% | -8%
Nc1nc(COC(=O)c2ccc3c(c2)OCCO3)nc(Nc2ccccc2)n1 | -8% | i | 12% | 21µM* | -7% | -2%
Cc1ccc(S(=O)(=O)NCCC(=O)OCC(=O)N(Cc2ccccc2)C(C)(C)C)cc1 | 3% | i | 19% | i | 12% | -31%
CN(C)c1cccc(C(=O)Nc2nc3ccc(S(=O)(=O)N4CCCC4)cc3s2)c1 | nt | 10µM* | nt | 21µM* | nt | nt
O=[N+]([O-])c1ccc2nc(NS(=O)(=O)c3ccc(F)cc3)sc2c1 | -3% | ? | 7.3µM* | ? | -2% | ?
Cc1ccc(-c2cccc(-c3cc(=O)oc4ccc(C(C)(C)C)cc34)c2)cc1 | 0% | i | -37% | i | 2% | -19%
COc1cccc(N2CCN(c3ccc(S(=O)(=O)N4CCN(C)CC4)cc3[N+](=O)[O-])CC2)c1 | -5% | ? | ? | ? | -5% | 10%
C(=N\Nc1nc2ccccc2[nH]1)/c1c[nH]c2ccccc12 | ? | i | ? | i | 16µM* | 3%
